# Results taken from the supplement of paper PMC3545927.
# The list shows a part of the results. The true hit rate is not given.
# B1: HC678 (peptide)
# chain: CAQTRGLLGCAGNASASA
# B2: HC1247 (peptide)
# chain: CASMLTDPSHAGNASASA
# B3: FS-2267 (peptide)
# chain: CARKKRKAAPAGNASASA
# B4: FS-3192 (peptide)
# chain: CARKKRKPEEAGNASASA
# B5: FS-2965 (peptide)
# chain: CARKKRLISYAGNASASA
# B6: FS-1845 (peptide)
# chain: CADFERSRAFAGNASASA
# B7: FS-3191 (peptide)
# chain: CARKKRKIKEAGNASASA
# B8: FS-2966 (peptide)
# chain: CARKKRMAKYAGNASASA
# B9: FS-2663 (peptide)
# chain: CARFKRSAQFAGNASASA
# B10: HC309 (peptide)
# chain: CARHWTTQGCAGNASASA
# B11: HC26 (peptide)
# chain: CAMEECFQHLAGNASASA
# B12: HC1086 (peptide)
# chain: CAILAGYGAGAGNASASA
# B13: FS-3195 (peptide)
# chain: CARKSRSKSKAGNASASA
# B14: FS-2981 (peptide)
# chain: CARKSRPNASAGNASASA
# B15: FS-2269 (peptide)
# chain: CARKKRQVPYAGNASASA
# B16: FS-1958 (peptide)
# chain: CARKKRSQTYAGNASASA
# B17: FS-1957 (peptide)
# chain: CARKKRSEYYAGNASASA
# B18: FS-3224 (peptide)
# chain: CARKSRSPHNAGNASASA
# B19: HC302 (peptide)
# chain: CASVFLVGQLAGNASASA
# B20: CS5 (peptide)
# chain: CAGDEVDGAGAGNASASA
# B21: HC1343 (peptide)
# chain: CATTTSSEPAAGNASASA
# B22: HC2025 (peptide)
# chain: CAVVLCSMSYAGNASASA
# B23: HC777 (peptide)
# chain: CAGSGKSTKVAGNASASA
# B24: HC808 (peptide)
# chain: CATYGKFLADAGNASASA
# B25: HC1461 (peptide)
# chain: CAKLPLAVMGAGNASASA
# B26: HC1616 (peptide)
# chain: CAKLGVPPLRAGNASASA
# B27: FS-2036 (peptide)
# chain: CARKKRSAQNAGNASASA
# B28: FS-1827 (peptide)
# chain: CARKKRISANAGNASASA
# B29: FS-2878 (peptide)
# chain: CAQKKRSAQYAGNASASA
# B30: FS-1483 (peptide)
# chain: CARTDRCRRGAGNASASA
# B31: FS-1374 (peptide)
# chain: CALTARFRRGAGNASASA
# B32: FS-250 (peptide)
# chain: CAIHARFRRGAGNASASA
# B33: FS-3104 (peptide)
# chain: CARTGRQVLGAGNASASA
# B34: FS-883 (peptide)
# chain: CATREAFRRGAGNASASA
# B35: HC815 (peptide)
# chain: CAAYDIIICDAGNASASA
# B36: HC1107 (peptide)
# chain: CAVVGVVCAAAGNASASA
# B37: HC618 (peptide)
# chain: CAVQGLLRFCAGNASASA
# B38: TR2 (peptide)
# chain: CAGVPRSFRGAGNASASA
# B39: FS-67 (peptide)
# chain: CAPANRSRRGAGNASASA
# B40: FS-1016 (peptide)
# chain: CAIRKRDRRGAGNASASA
# B41: FS-1344 (peptide)
# chain: CAIIKRSRRGAGNASASA
# B42: FS-547 (peptide)
# chain: CALASRRYRGAGNASASA
# B43: FS-816 (peptide)
# chain: CALARRSRRGAGNASASA
# B44: HC1164 (peptide)
# chain: CAPFVSCQRGAGNASASA
# B45: FS-2408 (peptide)
# chain: CAIIKRSAWEAGNASASA
# Molecular target: furin, P09958
# Assay: furin cleavage Z-score vs untreated control; higher = more cleavage, active = 3.5 or more, inactive = 1 or less, 8 variable residues between constant flanks
# Procedure, shortened: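 Read counts from sequencing released DNA gave abundance for each bead-bound 8-mer peptide–cDNA fusion cut by purified furin over 7.5, 15 or 30 min. The cleavage Z-score compares log counts with furin-free reactions after lowess adjustment and median absolute deviation scaling.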
# 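Note: purified furin at 1:10 enzyme:substrate in 50 mM HEPES pH 7.5.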
# Sequence of furin, P09958 (P09958 whole entry): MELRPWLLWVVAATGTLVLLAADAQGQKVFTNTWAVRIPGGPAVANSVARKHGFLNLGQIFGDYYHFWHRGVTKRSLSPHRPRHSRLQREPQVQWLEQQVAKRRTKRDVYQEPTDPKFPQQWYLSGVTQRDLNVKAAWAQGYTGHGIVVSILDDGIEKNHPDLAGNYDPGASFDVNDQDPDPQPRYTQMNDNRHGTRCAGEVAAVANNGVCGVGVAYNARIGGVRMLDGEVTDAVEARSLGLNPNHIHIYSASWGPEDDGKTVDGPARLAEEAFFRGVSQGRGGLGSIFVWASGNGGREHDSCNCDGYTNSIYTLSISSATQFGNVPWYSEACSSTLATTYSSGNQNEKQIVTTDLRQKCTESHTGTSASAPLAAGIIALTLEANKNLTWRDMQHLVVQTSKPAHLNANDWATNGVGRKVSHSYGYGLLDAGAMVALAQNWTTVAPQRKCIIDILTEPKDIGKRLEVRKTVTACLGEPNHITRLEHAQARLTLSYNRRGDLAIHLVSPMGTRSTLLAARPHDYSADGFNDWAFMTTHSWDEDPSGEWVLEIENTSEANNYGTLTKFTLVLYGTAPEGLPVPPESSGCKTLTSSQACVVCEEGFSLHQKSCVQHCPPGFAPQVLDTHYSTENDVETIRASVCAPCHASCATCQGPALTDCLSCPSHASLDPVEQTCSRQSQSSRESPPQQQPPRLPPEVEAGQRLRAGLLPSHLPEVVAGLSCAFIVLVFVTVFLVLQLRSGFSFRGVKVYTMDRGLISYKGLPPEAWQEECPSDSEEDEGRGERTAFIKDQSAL
Sequence,furin cleavage Z-score (7.5 min),furin cleavage Z-score (15 min),furin cleavage Z-score (30 min)
B1,0.117 (inactive),-0.157 (inactive),-0.705 (inactive)
B2,0.787 (inactive),1.14,0.981 (inactive)
B3,5.91 (active),5.87 (active),5.5 (active)
B4,0.523 (inactive),1.22,1.86
B5,0.348 (inactive),3.83 (active),6.5 (active)
B6,-0.875 (inactive),-0.501 (inactive),-0.616 (inactive)
B7,-0.575 (inactive),-0.156 (inactive),2.36
B8,5.67 (active),7.97 (active),8.42 (active)
B9,9.02 (active),10 (active),9.39 (active)
B10,0.306 (inactive),-0.845 (inactive),0.176 (inactive)
B11,0.765 (inactive),1.72,1.22
B12,-0.899 (inactive),-0.697 (inactive),-0.69 (inactive)
B13,1.71,0.576 (inactive),0.352 (inactive)
B14,0.905 (inactive),-0.37 (inactive),-0.749 (inactive)
B15,7.32 (active),7.2 (active),5.84 (active)
B16,8.08 (active),10.2 (active),9.02 (active)
B17,5.84 (active),8.3 (active),8.52 (active)
B18,7.07 (active),8.27 (active),8.28 (active)
B19,-1.01 (inactive),0.196 (inactive),-1.15 (inactive)
B20,-1.72 (inactive),-1.16 (inactive),-2.65 (inactive)
B21,0.91 (inactive),0.314 (inactive),0.501 (inactive)
B22,-0.0785 (inactive),0.317 (inactive),-1.45 (inactive)
B23,-0.846 (inactive),-1.25 (inactive),-0.383 (inactive)

Sequence,furin cleavage Z-score (7.5 min),furin cleavage Z-score (15 min),furin cleavage Z-score (30 min)
B24,-0.371 (inactive),0.314 (inactive),-0.318 (inactive)
B25,-1.04 (inactive),0.392 (inactive),-1.13 (inactive)
B26,-0.0832 (inactive),-1.53 (inactive),0.294 (inactive)
B27,11.7 (active),14 (active),8.93 (active)
B28,0.255 (inactive),0.21 (inactive),-0.0863 (inactive)
B29,0.0672 (inactive),0.984 (inactive),2.02
B30,7.57 (active),8.52 (active),8.04 (active)
B31,10.8 (active),12 (active),9.56 (active)
B32,11.1 (active),12.1 (active),9.69 (active)
B33,0.169 (inactive),-0.821 (inactive),-1.11 (inactive)
B34,-0.796 (inactive),-0.878 (inactive),-1.14 (inactive)
B35,-1.2 (inactive),-0.574 (inactive),-0.848 (inactive)
B36,0.556 (inactive),-0.0757 (inactive),-0.152 (inactive)
B37,-0.0765 (inactive),0.463 (inactive),-0.436 (inactive)
B38,0.299 (inactive),-0.905 (inactive),-1.74 (inactive)
B39,10.1 (active),11.8 (active),9.38 (active)
B40,12 (active),13.2 (active),9.35 (active)
B41,6.89 (active),7.38 (active),7.28 (active)
B42,-0.863 (inactive),-0.493 (inactive),-0.101 (inactive)
B43,7.83 (active),7.63 (active),6.48 (active)
B44,0.755 (inactive),0.834 (inactive),-0.509 (inactive)
B45,-0.767 (inactive),-0.224 (inactive),-0.00284 (inactive)
